# ChEMBL document CHEMBL3988442, “University of Dundee, Small-Polar-MMV Screening Library” (2021)
# Out of some 48,000 compounds screened, about 13,000 (27%) showed an effect of 50% or more. Some of the results follow.
# Tested on: Wolbachia pipientis
# Test: Anti-Wolbachia Cell-Based Screen
# Type: functional
# Design: scale not given: in the data most compounds retested in dose-response had high values
# Settings: 5 µM
row,Compound,Percent Effect [%]
1,COCCCN1CC2(CCCCN2C(=O)COC)CC1=O (stereo not given),-19.41
2,O=C(c1cc(=O)[nH]c(=O)[nH]1)N1CCCCC1c1nc2cc(F)ccc2[nH]1 (stereo not given),-7.879
3,CC(CNC(=O)OC(C)(C)C)N(C)C(=O)COc1ccccc1C#N (stereo not given),101.4
4,Cc1ccc(C(=O)N2CCCCC2CNC(N)=O)cc1F (stereo not given),100.6
5,COc1ccc(COCC(O)CNC(=O)c2cc(C)cc(C)c2)cc1 (stereo not given),13.74
6,Fc1ccc(CN2CCC(c3n[nH]c4nccnc34)CC2)cc1F,-10.9
7,Cc1nc(COC(=O)c2cccc3c2OCCO3)no1,110.5
8,Cc1nc(C(NC(=O)C2CCCC2)c2ccccc2F)no1 (stereo not given),-17.79
9,CCCOc1ccc2c(c1)OCC(C(=O)NC(C)Cn1cccn1)=C2 (stereo not given),18.55
10,O=C(Cn1ccc2ccccc21)N1CCC(Oc2ncccc2Br)CC1,10.7
11,O=C(O)C(F)(F)F.O=C([C@H]1COC[C@H]2CN(c3ncc(F)cn3)C[C@H]21)N1CCOCC1,-8.043
12,COc1ccc(OC)c(CNCc2c(C)nc3sc(C)cn23)c1,17.49
13,Cc1noc(-c2ccnc(N3CCN(C4CCOCC4)CC3)c2)n1,8.096
14,COc1cc(F)c(CN2CCN(CC(C)C)C(=O)C2C)cc1OC (stereo not given),4.949
15,Cn1ncc(N2CCOC(CCNC(=O)NC(C)(C)C)C2)cc1=O (stereo not given),101.8
16,CN(C)C(=O)CNC(=O)c1cc2c(s1)CCN2S(C)(=O)=O,110.9
17,Cl.NCC(=O)N1CCCC1c1n[nH]cc1-c1ccccc1F (stereo not given),132.3
18,CCCc1cnc(C)nc1N1CCC2(CC1)CNC(=O)O2,7.463
19,CC(CC#N)N1CCN(C(=O)OC(C)(C)C)CC1 (stereo not given),-8.127
20,Cn1cc(CN2CCO[C@@H]3CN(Cc4ccoc4)C[C@@H]3C2)cn1.O=C(O)C(F)(F)F.O=C(O)C(F)(F)F,9.777
21,CCn1cc(C(=O)Nc2ccc(C)cc2C(=O)OC)cn1,-8.405
22,O=C(O)c1cc(S(=O)(=O)Nc2ccc(Cl)cc2)cc2c1OCCO2,-1.351
23,O=C(NCCO)NCC(c1ccccc1)N1CCc2sccc2C1 (stereo not given),12.78
24,NCC1Cc2cc(-c3cncc(C(=O)N4CCOCC4)n3)cc(Cl)c2O1 (stereo not given),-2.851
25,CC(C)NC(=O)[C@H]1C[C@@H]2CN(C(=O)NC(C)C)C[C@H]1O2,-20.07
26,CN(Cc1cccc(Cl)c1)Cc1nnsc1Cl,-20.09
27,Cc1noc(CCNS(=O)(=O)N2CCCC2c2ccc(C)o2)n1 (stereo not given),4.735
28,CCc1ncc(C(=O)NCCn2c(C)cc(C)nc2=O)cn1,5.273

row,Compound,Percent Effect [%]
1,CN(CCN1CCCC1=O)S(=O)(=O)CC1CCCC1,-3.28
2,CS(=O)(=O)Cc1nc(CN2CCCc3sccc3C2)cs1,11.89
3,O=C(c1ccncc1F)N1CCOC(c2cccc(O)c2)C1 (stereo not given),-9.281
4,Cc1cscc1C(=O)N1CCCC1CC(=O)c1cnn(C)c1 (stereo not given),127.4
5,Cc1cc(CNC(=O)CCN2CCN(c3ccccn3)CC2)c(C)o1,-14.14
6,O=S(=O)(CCO)Cc1ccc(OC(F)F)cc1,-13.52
7,CC(C)(C)c1ncc(C(=O)NCCNC(=O)c2ccco2)s1,107.2
8,CC(O)CCN(C)S(=O)(=O)Cc1ccc(Cl)c(Cl)c1 (stereo not given),3.883
9,COCCNCc1cc2ccc(C)c(C)c2[nH]c1=O,110.6
10,COc1ccc(CNC(=O)Nc2ccc(S(=O)(=O)C(F)F)cc2)cc1,6.35
11,NC(=O)CN(CC1CCOC1)C1CC1 (stereo not given),12.45
12,Cc1nnc(C(C)N2CCN(Cc3ccc(C#N)cc3)CC2)o1 (stereo not given),2.063
13,COC(=O)CN(Cc1ccccc1C)C(=O)C1CCC1,9.342
14,COc1ccnc(N2CCN(C(=O)c3csc(C)n3)CC2)n1,-2.798
15,CCc1nc(CC(=O)N2CCCC2c2c(C)nn(C)c2OC)cs1 (stereo not given),118.7
16,Cc1[nH]nc(CCC(=O)NCC2CCN(C3CCCCC3)C2)c1C (stereo not given),82.83
17,CCn1cnnc1CCNC(=O)C(C)(C)c1cccc(Cl)c1,-6.534
18,O=C(N[C@@H]1CNCCC[C@H]1O)c1ccc(OCCN2CCOCC2)cc1,0.8179
19,CCN(CC)Cc1nc2c(o1)CN(S(=O)(=O)c1cccs1)C2.O=C(O)C(F)(F)F,103.4
20,CCc1cnc(N2C[C@H](OCc3csc(C)n3)[C@H]3COC[C@H]32)nc1.O=C(O)C(F)(F)F.O=C(O)C(F)(F)F,4.189
21,CCC(NC(=O)CCNC(=O)c1ccccc1F)c1cc(C)ccn1 (stereo not given),-12.53
22,Cc1cccc(CN2C(=O)CC[C@@H]3[C@H]2CCN3Cc2nccn2C)n1.O=C(O)C(F)(F)F.O=C(O)C(F)(F)F.O=C(O)C(F)(F)F,16.26
23,CN(C)Cc1nnc(C2CCN(C(=O)CCc3cccs3)CC2)n1C,-18.7
24,O=C(NC[C@H]1OC[C@@H](NC2COC2)[C@@H]1O)Nc1ccccc1,4.366
25,O=C(Cc1ccccc1)NCCNS(=O)(=O)C1CCCCC1,110.7
26,COCCN1CCC2(CCCN(C(=O)c3cnoc3C)C2)C1=O (stereo not given),5.935
27,CCN(CC)C(=O)c1ccc(Cl)c(NC(=O)c2csnn2)c1,102.3
